# Source: the supplement of paper PMC10037445
# Whole data set: some 2,900 compounds, median “NF-kB SEAP reporter activity, fold change vs agonist alone” near 0.99, cut for the highest 2% near 2.6. The list comes from a sample in which the highest values are over-represented; it also holds similar structures and randomly drawn compounds.
# Columns and labels:
# [1] = tested on: RAW-Dual; assay: NF-kB SEAP reporter activity, fold change vs agonist alone; cytotoxicity flag (confluency mask): not cytotoxic; higher = enhanced NF-kB activity
# In short: (§1)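 RAW-Dual macrophages (50,000 cells/well in DMEM, 384-well plates) received 50 nL of library stock by pin tool, then a PRR agonist 1 h later, and were kept at 37 °C, 5% CO2. After 20 hours, supernatant was read for IRF by QuantiLuc luminescence and for NF-κB by QuantiBlue absorbance at 620 nm. Reporter activity is fold change over agonist-alone wells. Cytotoxic wells had IncuCyte confluency below 70% of agonist controls in both mask sets.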
# [2] = tested on: RAW-Dual; assay: NF-kB SEAP reporter activity, fold change vs agonist alone; higher = enhanced NF-kB activity
# In short: as §1
# [3] = tested on: RAW-Dual; assay: NF-kB SEAP reporter activity, fold change vs agonist alone; cytotoxicity flag (confluency mask): cytotoxic (confluency <70% of control); higher = enhanced NF-kB activity
# In short: as §1
# [4] = agonist: ODN 1826 (TLR9) 0.5 ug/mL
# [5] = agonist: Pam2CSK4 (TLR2/6) 0.1 ug/mL
# [6] = agonist: Pam3CSK4 (TLR2/1) 0.1 ug/mL
# [7] = library stock concentration (final ~1000-fold dilution): 10 mM, cytotoxicity flag (confluency mask): not cytotoxic, agonist: Imiquimod (TLR7) […]
# [8] = library stock concentration (final ~1000-fold dilution): 10 mM, cytotoxicity flag (confluency mask): not cytotoxic, agonist: MPLA (TLR4) […]
# [9] = library stock concentration (final ~1000-fold dilution): .1 mM, cytotoxicity flag (confluency mask): not cytotoxic, agonist: Imiquimod (TLR7) […]
# [10] = library stock concentration (final ~1000-fold dilution): .1 mM, cytotoxicity flag (confluency mask): not cytotoxic, agonist: MPLA (TLR4) […]
smiles,measurement,setting,value
CC(NCc1ccc(OCc2cccc(F)c2)cc1)C(N)=O.CS(=O)(=O)O (stereo not drawn) (library stock concentration (final ~1000-fold dilution): 10 mM),NF-kB SEAP reporter activity,[1]; agonist: LPS (TLR4) 0.1 ug/mL,1.08
same,NF-kB SEAP reporter activity,[1]; [4],1.17
same,NF-kB SEAP reporter activity,[1]; [5],0.813
same,NF-kB SEAP reporter activity,[1]; [6],1.1
CC(NCc1ccc(OCc2cccc(F)c2)cc1)C(N)=O.CS(=O)(=O)O (stereo not drawn),NF-kB SEAP reporter activity,[2]; [7],1.73
same,NF-kB SEAP reporter activity,[2]; [8],1.07
CCc1cnn2c(NCc3ccc[n+]([O-])c3)cc(N3CCCCC3CCO)nc12 (stereo not drawn) (library stock concentration (final ~1000-fold dilution): 10 mM),NF-kB SEAP reporter activity,[3]; agonist: LPS (TLR4) 0.1 ug/mL,0.193
same,NF-kB SEAP reporter activity,[3]; [4],0.198
same,NF-kB SEAP reporter activity,[3]; [5],0.0843
same,NF-kB SEAP reporter activity,[3]; [6],0.182
CCc1cnn2c(NCc3ccc[n+]([O-])c3)cc(N3CCCCC3CCO)nc12 (stereo not drawn),NF-kB SEAP reporter activity,"[2]; library stock concentration (final ~1000-fold dilution): 10 mM, cytotoxicity flag (confluency mask): cytotoxic (confluency <70% of control), agonist: Imiquimod (TLR7) […]",0.308
same,NF-kB SEAP reporter activity,"[2]; library stock concentration (final ~1000-fold dilution): 10 mM, cytotoxicity flag (confluency mask): cytotoxic (confluency <70% of control), agonist: MPLA (TLR4) […]",0.225
Cc1cn(-c2cc(NC(=O)c3ccc(C)c(Nc4nccc(-c5cccnc5)n4)c3)cc(C(F)(F)F)c2)cn1.Cl,NF-kB SEAP reporter activity,[2]; [8],2.49
Cc1cn(-c2cc(NC(=O)c3ccc(C)c(Nc4nccc(-c5cccnc5)n4)c3)cc(C(F)(F)F)c2)cn1.Cl (library stock concentration (final ~1000-fold dilution): 10 mM),NF-kB SEAP reporter activity,[1]; agonist: LPS (TLR4) 0.1 ug/mL,2.23
same,NF-kB SEAP reporter activity,[1]; [4],1.41
same,NF-kB SEAP reporter activity,[1]; [5],0.403
same,NF-kB SEAP reporter activity,[1]; [6],0.466
Nc1nc(NC2CC2)c2ncn(C3C=CC(CO)C3)c2n1 (stereo not drawn),NF-kB SEAP reporter activity,[2]; [8],1.16
Nc1nc(NC2CC2)c2ncn(C3C=CC(CO)C3)c2n1 (stereo not drawn) (library stock concentration (final ~1000-fold dilution): 10 mM),NF-kB SEAP reporter activity,[1]; agonist: LPS (TLR4) 0.1 ug/mL,1.05
same,NF-kB SEAP reporter activity,[1]; [4],1.07
same,NF-kB SEAP reporter activity,[1]; [5],1.35
same,NF-kB SEAP reporter activity,[1]; [6],1.07
CCN(CC)C(=O)C1(c2ccccc2)CC1CN.Cl (stereo not drawn),NF-kB SEAP reporter activity,[2]; [7],1.02
same,NF-kB SEAP reporter activity,[2]; [8],1.1
CCN(CC)C(=O)C1(c2ccccc2)CC1CN.Cl (stereo not drawn) (library stock concentration (final ~1000-fold dilution): 10 mM),NF-kB SEAP reporter activity,[1]; agonist: LPS (TLR4) 0.1 ug/mL,0.999
same,NF-kB SEAP reporter activity,[1]; [4],0.858
same,NF-kB SEAP reporter activity,[1]; [5],0.856
same,NF-kB SEAP reporter activity,[1]; [6],1.18
CC(=O)O.NCc1ccc(S(N)(=O)=O)cc1 (library stock concentration (final ~1000-fold dilution): 10 mM),NF-kB SEAP reporter activity,[1]; agonist: LPS (TLR4) 0.1 ug/mL,1.04
same,NF-kB SEAP reporter activity,[1]; [4],1.01
same,NF-kB SEAP reporter activity,[1]; [5],0.927
same,NF-kB SEAP reporter activity,[1]; [6],1.23
CC(=O)O.NCc1ccc(S(N)(=O)=O)cc1,NF-kB SEAP reporter activity,[2]; [7],1.17
same,NF-kB SEAP reporter activity,[2]; [8],1.03
CC1(C)CC(=O)c2c(C(F)(F)F)nn(-c3ccc(C(N)=O)c(NC4CCC(OC(=O)CN)CC4)c3)c2C1 (stereo not drawn) (library stock concentration (final ~1000-fold dilution): 10 mM),NF-kB SEAP reporter activity,[1]; agonist: LPS (TLR4) 0.1 ug/mL,0.226
same,NF-kB SEAP reporter activity,[1]; [4],0.929
same,NF-kB SEAP reporter activity,[1]; [5],0.113
same,NF-kB SEAP reporter activity,[1]; [6],0.234
CC1(C)CC(=O)c2c(C(F)(F)F)nn(-c3ccc(C(N)=O)c(NC4CCC(OC(=O)CN)CC4)c3)c2C1 (stereo not drawn),NF-kB SEAP reporter activity,[2]; [7],0.916
same,NF-kB SEAP reporter activity,[2]; [8],0.907
CC#CC(=O)N1CCC(n2c(=O)n(-c3ccc(Oc4ccccc4)cc3)c3c(N)ncnc32)C1.Cl (stereo not drawn),NF-kB SEAP reporter activity,[2]; [7],0.734
same,NF-kB SEAP reporter activity,[2]; [8],0.814
CC#CC(=O)N1CCC(n2c(=O)n(-c3ccc(Oc4ccccc4)cc3)c3c(N)ncnc32)C1.Cl (stereo not drawn) (library stock concentration (final ~1000-fold dilution): 10 mM),NF-kB SEAP reporter activity,[1]; agonist: LPS (TLR4) 0.1 ug/mL,0.647
same,NF-kB SEAP reporter activity,[1]; [4],0.662
same,NF-kB SEAP reporter activity,[1]; [5],0.378
same,NF-kB SEAP reporter activity,[1]; [6],0.517
CCOC(=O)C=P(c1ccccc1)(c1ccccc1)c1ccccc1 (library stock concentration (final ~1000-fold dilution): 10 mM),NF-kB SEAP reporter activity,[1]; agonist: LPS (TLR4) 0.1 ug/mL,0.964
same,NF-kB SEAP reporter activity,[1]; [4],0.875
same,NF-kB SEAP reporter activity,[1]; [5],0.894
same,NF-kB SEAP reporter activity,[1]; [6],0.912
CCOC(=O)C=P(c1ccccc1)(c1ccccc1)c1ccccc1,NF-kB SEAP reporter activity,[2]; [7],0.715
same,NF-kB SEAP reporter activity,[2]; [8],1.05
O=C(NCC(O)CN1CCc2ccccc2C1)c1ccnc(NC2CCC2)c1 (stereo not drawn),NF-kB SEAP reporter activity,[2]; [7],0.885
same,NF-kB SEAP reporter activity,[2]; [8],0.997
O=C(NCC(O)CN1CCc2ccccc2C1)c1ccnc(NC2CCC2)c1 (stereo not drawn) (library stock concentration (final ~1000-fold dilution): 10 mM),NF-kB SEAP reporter activity,[1]; agonist: LPS (TLR4) 0.1 ug/mL,0.908
same,NF-kB SEAP reporter activity,[1]; [4],0.581
same,NF-kB SEAP reporter activity,[1]; [5],1.03
same,NF-kB SEAP reporter activity,[1]; [6],0.884
CN(c1ncccc1CNc1nc(Nc2ccc3c(c2)CC(=O)N3)ncc1C(F)(F)F)S(C)(=O)=O.O=S(=O)(O)c1ccccc1 (library stock concentration (final ~1000-fold dilution): 10 mM),NF-kB SEAP reporter activity,[1]; agonist: LPS (TLR4) 0.1 ug/mL,0.207
same,NF-kB SEAP reporter activity,[1]; [4],0.982
same,NF-kB SEAP reporter activity,[1]; [5],0.147
same,NF-kB SEAP reporter activity,[1]; [6],0.882
CN(c1ncccc1CNc1nc(Nc2ccc3c(c2)CC(=O)N3)ncc1C(F)(F)F)S(C)(=O)=O.O=S(=O)(O)c1ccccc1,NF-kB SEAP reporter activity,[2]; [7],1.02
same,NF-kB SEAP reporter activity,[2]; [8],0.953
CC(C)(F)CC(NC(c1ccc(-c2ccc(S(C)(=O)=O)cc2)cc1)C(F)(F)F)C(=O)NC1(C#N)CC1 (stereo not drawn) (library stock concentration (final ~1000-fold dilution): 10 mM),NF-kB SEAP reporter activity,[1]; agonist: LPS (TLR4) 0.1 ug/mL,0.968
same,NF-kB SEAP reporter activity,[1]; [4],1.15
same,NF-kB SEAP reporter activity,[1]; [5],0.937
same,NF-kB SEAP reporter activity,[1]; [6],0.97
CC(C)(F)CC(NC(c1ccc(-c2ccc(S(C)(=O)=O)cc2)cc1)C(F)(F)F)C(=O)NC1(C#N)CC1 (stereo not drawn),NF-kB SEAP reporter activity,[2]; [7],0.932
same,NF-kB SEAP reporter activity,[2]; [8],1.02
COc1ccc2c(-c3ccc(O)c(C)c3)ccnc2c1,NF-kB SEAP reporter activity,[2]; [9],0.339
same,NF-kB SEAP reporter activity,[2]; [10],1.1
Cc1cc(-c2ccnc3cc(O)ccc23)ccc1O (library stock concentration (final ~1000-fold dilution): .1 mM),NF-kB SEAP reporter activity,[1]; agonist: LPS (TLR4) 0.1 ug/mL,3.3
same,NF-kB SEAP reporter activity,[1]; [4],1.31
same,NF-kB SEAP reporter activity,[1]; [5],1.32
same,NF-kB SEAP reporter activity,[1]; [6],1.41
Cc1cc(-c2ccnc3cc(O)ccc23)ccc1O,NF-kB SEAP reporter activity,[2]; [9],1.38
same,NF-kB SEAP reporter activity,[2]; [10],2.06
